# Source: PubChem BioAssay AID1508601 (ICCB-Longwood Screening Facility, Harvard Medical School, 2020)
# The whole screen tested about 5,700 compounds, of which about 85 (1%) were called active. No stated cut-off is given here; in the data, active means p53-positive nuclei above about 36% (passing the limit was not always enough); inactive means the rest. What follows is part of a selection rich in actives, with near analogues and random picks from the rest.
# Key:
# [1] = nuclear p53 accumulation, HPV+ cells – imaging, p53-positive nuclei imaging, 24 h, 48 h (AID 1508601); conditions: 24/48 h
# [2] = target: Cellular tumor antigen p53 (Homo sapiens) (UniProt P04637); test: as above; conditions: 24/48 h, stronger effect = higher value
# Cellular tumor antigen p53 (Homo sapiens), sequence (P04637 whole entry, looked up): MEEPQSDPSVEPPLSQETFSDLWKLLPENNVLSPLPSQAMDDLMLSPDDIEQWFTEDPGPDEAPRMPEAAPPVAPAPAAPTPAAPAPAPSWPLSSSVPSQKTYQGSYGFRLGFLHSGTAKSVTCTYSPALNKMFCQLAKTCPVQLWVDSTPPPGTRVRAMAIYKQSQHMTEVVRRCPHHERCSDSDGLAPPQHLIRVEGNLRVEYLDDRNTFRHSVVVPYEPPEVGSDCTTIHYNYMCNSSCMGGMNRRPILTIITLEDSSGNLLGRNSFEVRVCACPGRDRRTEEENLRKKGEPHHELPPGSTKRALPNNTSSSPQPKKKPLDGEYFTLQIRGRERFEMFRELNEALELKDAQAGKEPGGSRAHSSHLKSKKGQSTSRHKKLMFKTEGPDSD
# [3] = measured here: cell number at 24 h, concentration not given here
# [4] = measured here: cell number at 48 h, concentration not given here
# [5] = measured here: p53 positive nuclei at 24 h, concentration not given here
# [6] = measured here: cell number at 24 h, Library stock concentration: 80 uM
# [7] = measured here: cell number at 24 h, Library stock concentration: 400 uM
# [8] = measured here: cell number at 24 h, Library stock concentration: 2 mM
# [9] = measured here: cell number at 24 h, Library stock concentration: 10 mM
# [10] = measured here: cell number at 48 h, Library stock concentration: 80 uM
# [11] = measured here: cell number at 48 h, Library stock concentration: 400 uM
# [12] = measured here: cell number at 48 h, Library stock concentration: 2 mM
# [13] = measured here: cell number at 48 h, Library stock concentration: 10 mM
# [14] = Library stock concentration: 80 uM
# [15] = Library stock concentration: 400 uM
# [16] = Library stock concentration: 2 mM
# [17] = Library stock concentration: 10 mM
# [18] = measured here: p53 positive nuclei at 24 h, Library stock concentration: 80 uM
# [19] = measured here: p53 positive nuclei at 24 h, Library stock concentration: 400 uM
# [20] = measured here: p53 positive nuclei at 24 h, Library stock concentration: 2 mM
# [21] = measured here: p53 positive nuclei at 24 h, Library stock concentration: 10 mM
compound,measurement,setting,value
COc1nccnc1-c1ccc2c(c1)OCO2,"nuclei count, normalised",[1]; [3],115%
same,"nuclei count, normalised",[1]; [4],114%
same,"p53-positive nuclei, normalised",[2]; concentration not given here,-0.145% (inactive)
same,"p53-positive nuclei, normalised",[2]; [5],-0.0884%
NC(=O)c1ccc(-c2nc(-c3ccc4c(c3)OCCO4)c(-c3ccccn3)[nH]2)cc1,"nuclei count, normalised",[1]; [6],108%
same,"nuclei count, normalised",[1]; [7],108%
same,"nuclei count, normalised",[1]; [8],103%
same,"nuclei count, normalised",[1]; [9],105%
same,"nuclei count, normalised",[1]; [3],114%
same,"nuclei count, normalised",[1]; [10],111%
same,"nuclei count, normalised",[1]; [11],111%
same,"nuclei count, normalised",[1]; [12],103%
same,"nuclei count, normalised",[1]; [13],99.9%
same,"nuclei count, normalised",[1]; [4],116%
same,"p53-positive nuclei, normalised",[2]; [14],0.102% (inactive)
same,"p53-positive nuclei, normalised",[2]; [15],0.159% (inactive)
same,"p53-positive nuclei, normalised",[2]; [16],-0.0937% (inactive)
same,"p53-positive nuclei, normalised",[2]; [17],0.066% (inactive)
same,"p53-positive nuclei, normalised",[2]; concentration not given here,-0.0133% (inactive)
same,"p53-positive nuclei, normalised",[2]; [18],-0.0114%
same,"p53-positive nuclei, normalised",[2]; [19],0.0817%
same,"p53-positive nuclei, normalised",[2]; [20],-0.00675%
same,"p53-positive nuclei, normalised",[2]; [21],0.138%
same,"p53-positive nuclei, normalised",[2]; [5],-0.0284%
c1nc(-c2ccc3c(c2)OCCO3)c2sccc2n1,"nuclei count, normalised",[1]; [3],74.2%
same,"nuclei count, normalised",[1]; [4],38.4%
same,"p53-positive nuclei, normalised",[2]; concentration not given here,68.7% (active)
same,"p53-positive nuclei, normalised",[2]; [5],3%
CC=C1NC(=O)C2CSSCCC=CC(CC(=O)NC(C(C)C)C(=O)N2)OC(=O)C(C(C)C)NC1=O (centres undefined),"nuclei count, normalised","[1]; measured here: cell number at 24 h, Library stock concentration: 3.33 mM",45.3%
same,"nuclei count, normalised","[1]; measured here: cell number at 48 h, Library stock concentration: 3.33 mM",13.5%
same,"p53-positive nuclei, normalised",[2]; Library stock concentration: 3.33 mM,138% (active)
same,"p53-positive nuclei, normalised","[2]; measured here: p53 positive nuclei at 24 h, Library stock concentration: 3.33 mM",79.1%
OC1CCC(Nc2ncc3nc(Nc4c(F)cc(F)cc4F)n(C4CCOC4)c3n2)CC1 (centres undefined),"nuclei count, normalised",[1]; [6],108%
same,"nuclei count, normalised",[1]; [7],111%
same,"nuclei count, normalised",[1]; [8],106%
same,"nuclei count, normalised",[1]; [9],114%
same,"nuclei count, normalised",[1]; [10],111%
same,"nuclei count, normalised",[1]; [11],111%
same,"nuclei count, normalised",[1]; [12],112%
same,"nuclei count, normalised",[1]; [13],113%
same,"p53-positive nuclei, normalised",[2]; [14],0.0644% (inactive)
same,"p53-positive nuclei, normalised",[2]; [15],-0.0934% (inactive)
same,"p53-positive nuclei, normalised",[2]; [16],-0.0819% (inactive)
same,"p53-positive nuclei, normalised",[2]; [17],-0.265% (inactive)
same,"p53-positive nuclei, normalised",[2]; [18],0.0898%
same,"p53-positive nuclei, normalised",[2]; [19],-0.0608%
same,"p53-positive nuclei, normalised",[2]; [20],-0.051%
same,"p53-positive nuclei, normalised",[2]; [21],-0.0545%
O=C1SC(=Cc2ccc(OCc3cccc(B(O)O)c3)cc2)C(=O)N1Cc1ccc(F)cc1,"nuclei count, normalised",[1]; [6],110%
same,"nuclei count, normalised",[1]; [7],108%
same,"nuclei count, normalised",[1]; [8],110%
same,"nuclei count, normalised",[1]; [9],110%
same,"nuclei count, normalised",[1]; [10],102%
same,"nuclei count, normalised",[1]; [11],102%
same,"nuclei count, normalised",[1]; [12],109%
same,"nuclei count, normalised",[1]; [13],113%
same,"p53-positive nuclei, normalised",[2]; [14],0.073% (inactive)
same,"p53-positive nuclei, normalised",[2]; [15],0.243% (inactive)
same,"p53-positive nuclei, normalised",[2]; [16],0.131% (inactive)
same,"p53-positive nuclei, normalised",[2]; [17],-0.221% (inactive)
same,"p53-positive nuclei, normalised",[2]; [18],0.0618%
same,"p53-positive nuclei, normalised",[2]; [19],0.065%
same,"p53-positive nuclei, normalised",[2]; [20],0.123%
same,"p53-positive nuclei, normalised",[2]; [21],-0.0586%
CCN(CC)c1ccc(C=NNC(=O)c2ccc(O)cc2)cc1,"nuclei count, normalised","[1]; measured here: cell number at 24 h, Library stock concentration: 46 uM",111%
same,"nuclei count, normalised","[1]; measured here: cell number at 24 h, Library stock concentration: 278 uM",117%
same,"nuclei count, normalised","[1]; measured here: cell number at 24 h, Library stock concentration: 1.67 mM",121%
same,"nuclei count, normalised",[1]; [9],79.3%
same,"nuclei count, normalised","[1]; measured here: cell number at 48 h, Library stock concentration: 46 uM",116%
same,"nuclei count, normalised","[1]; measured here: cell number at 48 h, Library stock concentration: 278 uM",118%
same,"nuclei count, normalised","[1]; measured here: cell number at 48 h, Library stock concentration: 1.67 mM",118%
same,"nuclei count, normalised",[1]; [13],83.6%
same,"p53-positive nuclei, normalised",[2]; Library stock concentration: 46 uM,-0.325% (inactive)
same,"p53-positive nuclei, normalised",[2]; Library stock concentration: 278 uM,-0.186% (inactive)
same,"p53-positive nuclei, normalised",[2]; Library stock concentration: 1.67 mM,-0.0464% (inactive)
same,"p53-positive nuclei, normalised",[2]; [17],1.02% (inactive)
same,"p53-positive nuclei, normalised","[2]; measured here: p53 positive nuclei at 24 h, Library stock concentration: 46 uM",-0.151%
same,"p53-positive nuclei, normalised","[2]; measured here: p53 positive nuclei at 24 h, Library stock concentration: 278 uM",-0.0898%
same,"p53-positive nuclei, normalised","[2]; measured here: p53 positive nuclei at 24 h, Library stock concentration: 1.67 mM",0.0252%
same,"p53-positive nuclei, normalised",[2]; [21],0.906%
Nc1ccc(C(=O)O)c(O)c1 (tested in a mixture with another compound),"nuclei count, normalised",[1]; [3],95.8%
same,"nuclei count, normalised",[1]; [4],101%
same,"p53-positive nuclei, normalised",[2]; concentration not given here,0.284% (inactive)
same,"p53-positive nuclei, normalised",[2]; [5],0.00463%
CCC(C)C(NC(=O)C(C(C)CC)N(C)C(C)=O)C(=O)NC(C(=O)NC(CC(C)C)C(=O)[C@@]1(C)CO1)C(C)O (some centres undefined),"nuclei count, normalised",[1]; [6],52.8%
same,"nuclei count, normalised",[1]; [7],48.9%
same,"nuclei count, normalised",[1]; [8],47.9%
same,"nuclei count, normalised",[1]; [9],45.3%
same,"nuclei count, normalised",[1]; [10],41.4%
same,"nuclei count, normalised",[1]; [11],39.9%
same,"nuclei count, normalised",[1]; [12],38.3%
same,"nuclei count, normalised",[1]; [13],35.1%
same,"p53-positive nuclei, normalised",[2]; [14],104% (active)
same,"p53-positive nuclei, normalised",[2]; [15],100% (active)
same,"p53-positive nuclei, normalised",[2]; [16],107% (active)
same,"p53-positive nuclei, normalised",[2]; [17],106% (active)
same,"p53-positive nuclei, normalised",[2]; [18],124%
same,"p53-positive nuclei, normalised",[2]; [19],125%
same,"p53-positive nuclei, normalised",[2]; [20],127%
same,"p53-positive nuclei, normalised",[2]; [21],125%
CC(=O)N[C@@H](CC(C)C)C(=O)N1CCC(n2cc(C(C)(C)N)nn2)CC1,"nuclei count, normalised",[1]; [3],104%
same,"nuclei count, normalised",[1]; [4],109%
same,"p53-positive nuclei, normalised",[2]; concentration not given here,-0.0832% (inactive)
same,"p53-positive nuclei, normalised",[2]; [5],0.155%
